Compound activity deposited in PubChem by National Center for Advancing Translational Sciences (NCATS).
HCV inhibitor – HCV inhibition; 3.4% of 340,000 active; Huh7.5.1 HCVcc-Cre infection, luciferase reporter, 44 h; Potency, µM (titrated, usually from 41.8 µM), for inactives: at the top dose activity change, negative = inhibition, most hits filed as inhibitors; AID 651820; active = well fitted inhibition curve with a large enough effect; inconclusive = small, poorly fitted or top-dose-only effect, or another doubt; inactive = no such curve, though single readings can be large or run the other way
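Antiviral activity was scored by luciferase reporter output from cells infected with HCVcc-Cre (~0.5 moi) in presence of compound, 44 h infection period, cells seeded 1,000/well 4 h prior.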
VACV mCherry inh – vaccinia inhibition (mCherry reporter) | Vaccinia virus mCherry reporter infection, fluorescence | Potency, µM (titrated, usually from 36.5 µM), for the others: at the highest dose activity change, negative = inhibition, hits mostly inhibitors | 0.63% of 310,000 active | AID 720579; calls by dose curve; tested in A549 cells; also: nearly all actives have a fitted effect of over 35% in size
Vaccinia Venus – vaccinia inhibition (Venus reporter); Vaccinia virus Venus reporter expression, fluorescence; Potency, µM (doses to about 36.5 µM), without a hit: at the top dose activity change, negative = inhibition, actives largely listed as inhibitors; AID 720580; 0.46% of 330,000 active; calls by dose curve; tested in A549 cells; also: nearly all actives have a fitted effect of over 30% in size
* hit, by the source's call; i = inactive; ? = inconclusive; · = no result given; ! = not active in a repeat; [ ] = another dose, or the depositor's remark. Only some compounds are listed: those with a hit (about 3.3% of all), similar ones and a draw of the others. % is scaled to controls: 0 for no effect and ±100 for the full control effect; potency is read from the fitted curve at half-maximal effect.

SMILES	HCV inhibitor	VACV mCherry inh	Vaccinia Venus
Cc1cnc(CNc2nc(-c3ccc4c(c3)OCO4)nc3ccccc23)cn1	·	-18%	-17%
CC1Cc2ccccc2N1C(=O)CSc1nnc(-c2ccccc2)c(-c2ccccc2)n1 (stereo not drawn)	10µM*	-14%	-25%
COc1cc(/C=C/CN2CCOc3ccc(C(O)c4cccnc4)cc3C2)ccc1O (stereo not drawn)	·	-14%	-7%
CCCCn1cnc2c(SCc3ccc([N+](=O)[O-])cc3)nc(N)nc21	?	4µM*	?
Cc1ccc(O/C=C2/Nn3c(nnc3-c3cc(-c4ccccc4)n[nH]3)S2)cc1	·	-11%	-28%
COc1ccc(-c2nc3cnccn3c2NCc2ccccc2)cc1SC1CCCCC1	10µM*	?	-21%
Cc1oc(-c2ccccc2)nc1CNS(=O)(=O)c1ccc(Cl)cc1	·	-12%	-9%
COc1ccccc1C(CNc1ccc(S(=O)(=O)N2CCCC2)cc1[N+](=O)[O-])N(C)C (stereo not drawn)	-22%	8.9µM*	10µM*
COc1ccc(-c2n[nH]c(C)c2-c2cnn(-c3ccccc3)c2)c(O)c1C	11µM*	·	·
O=CNC1CCCc2c1[nH]c1ccc(Cl)cc21 (stereo not drawn)	7.1µM*	-15%	-2%
Cn1c(N)c(C(=O)COC(=O)c2ccc3c(c2)OCCO3)c(=O)n(C)c1=O	-3%	-6%	2%
Cc1cc(C)c(C(=O)CSc2nc3ccccc3c(=O)[nH]2)cc1C	11%	i	-6%
O=S(=O)(CCN1CCOCC1)c1ccc(Cl)cc1	11%	-22%	?
CN1CCN(CCCN2c3ccccc3Sc3ccc(Cl)cc32)CC1	?	11µM*!	11µM*
CCOc1ccc(NC(=O)c2c(NC(=O)c3cccs3)sc3c2CCC(C(C)(C)C)C3)cc1 (stereo not drawn)	·	i	-14%
COc1ccccc1N1CCN(C(=O)c2ccc3[nH]c(C)c(C)c3c2)CC1	-26%	·	·
COc1cc(OC)c2c(-c3cccc(-c4ccc(OC)c(OC)c4)c3)cc(=O)oc2c1	?	-25%	?
Cc1nc(N[C@@H](Cc2ccccc2)C(=O)O)c2oc3ccccc3c2n1	19%	·	-14%
C=CCn1c(O)c(N=NC(=S)Nc2cccc(OC)c2)c2ccccc21	?	-20%	-14%
COc1ccc(CN2CC(=O)N(c3cc(Cl)ccc3OC)C2=S)cc1OC	11µM*	·	·
Clc1ccc(-c2ccc(CN3CCCCC3)o2)cc1	-25%	·	·
COc1ccc(C(CNC(=O)c2cccc(S(=O)(=O)N3CCCc4ccccc43)c2)N(C)C)cc1 (stereo not drawn)	?	-21%	?
COc1ccc(OC)c(Nc2nc(N)nc(CSc3nnc(N)s3)n2)c1	4%	·	·
COc1cc(OC)c(/C=C/c2cc(/C=C/c3c(OC)cc(OC)cc3OC)[n+](C)c3ccccc23)c(OC)c1	·	?	-7%
O=C1c2oc3ccccc3c(=O)c2C(c2ccc(Br)cc2)N1c1ccccn1 (stereo not drawn)	·	i	-10%
SMILES	HCV inhibitor	VACV mCherry inh	Vaccinia Venus
Cc1cc(N2CCCC2)ccc1NC(=O)COc1cccc(C(F)(F)F)c1	13µM*	·	·
COc1ccc(NC(=O)CSc2nc3c([nH]c4ccccc43)c(=O)n2-c2ccccc2)c(OC)c1	·	i	-18%
Cc1[nH]c2ccccc2c1/C=C/c1ccnc2ccccc12	·	-29%	80%
CC(=O)OC1C[C@@]2(C)C(c3ccoc3)C[C@H]3O[C@@]32[C@@]2(C)C(=O)C(O)=C3C(C)(C)C(=O)C=C[C@]3(C)C12 (stereo partly drawn)	·	7.1µM*	8.9µM*
O=C1CNC(=S)N1c1nc2ccccc2s1	-9%	-5%	6%
Cc1nc2sccn2c(=O)c1CCN1CCC(=C(c2ccc(F)cc2)c2ccc(F)cc2)CC1	3.5µM*!	i	-23%
CCOC(=O)C1=C(C)Nc2sc(C(=O)c3ccc(C)cc3)c(N)c2C1c1ccc(C(=O)OC)cc1 (stereo not drawn)	?	-8%	-9%
O=C1C=CC2(C=C1)O[C@H](Cc1ccccc1)[C@@H](Cc1ccccc1)O2	2.5µM*	10µM*	22µM*
CCOC(=O)C1=C(C)N(CC(C)C)C(=O)/C1=C\c1cccs1	?	-17%[7.34 µM]	-2%[7.34 µM]
COc1cccc(CNC(=O)c2c(OC)cc(=O)n3c2CCN(C(=O)c2ccccc2Cl)CC3)c1	·	i	-8%
CCN(CC)c1ccc(NC(=O)COc2ccccc2C#N)cc1S(=O)(=O)Nc1ccc(OC)cc1	?	i	-14%
CCN1CCN(c2ccc(S(=O)(=O)N3CCCCC3)cc2NC(=O)c2ccc(F)cc2)CC1	-17%	-24%	-14%
Cc1ccc([N+](=O)[O-])cc1-c1ccc(/C=C(\C#N)c2[nH]nc(N)c2C#N)o1	?	10µM*	?
O=C(Nc1ccc(N2CCCCCC2)cc1)c1cccc(S(=O)(=O)N2CCOCC2)c1	2.5µM*	-22%	-24%
Cc1nn2c(NCCOCCO)c3c(nc2c1-c1ccccc1)CCCC3	11µM*	·	·
CCOc1ccccc1NC(=O)c1ccc2ccccc2c1	10µM*	-11%	-3%
COCCC(=O)Nc1ccc2c(c1)CN(C(=O)CCSC)CC2	6%	0%	-7%
COCCNc1cc(C)nc2c(-c3ccccc3OC)c(C)nn12	?	-14%	-12%
Cc1ccc(Cl)cc1N1CCN(C(=O)Cn2cnc3nc4c(cc3c2=O)CCCC4)CC1	·	-25%	?
Cc1sc2ccccc2[n+]1C	·	-15%	1%
Clc1ccc(CN2CCSCC2)c(Cl)c1	-8%	i	-18%
Cc1cc(NC(=O)c2cccc(S(=O)(=O)Nc3cccc(C(=O)O)c3)c2)no1	27%	i	-10%
Cc1ccccc1CN1C(=O)c2ccccc2Sc2ccc(C(=O)OCc3ccco3)cc21	·	-10%	11%
CC(=O)c1nn(-c2ccc(OC(F)(F)F)cc2)nc1Nc1ccc(C)cc1	·	-5%	-7%
CNc1ncnc(Sc2nc(N)nc3nc[nH]c23)c1[N+](=O)[O-]	?	5µM*	?
CCN1CCS/C1=C\C=C\C1=[N+](CC)CCS1	6.3µM*	·	·
CC(C)c1ccccc1NC(=S)NCCCn1ccnc1	1%	·	·
COC(=O)C[C@H](NC(=O)Cn1cc(C)c(=O)[nH]c1=O)C(=O)OC	5%	i	0%
CC(=O)c1c(C)[nH]c(C(=O)OCc2cc(-c3ccco3)on2)c1C	?	0%	-1%
